Source: PubChem BioAssay (National Center for Advancing Translational Sciences (NCATS))
Shown are actives, neighbours in structure and some others; about 12% of the full set was active somewhere.
BAZ2B block: inhibitors of human BAZ2B bromodomain; AlphaScreen BAZ2B-H3K14Ac peptide displacement; Potency, µM (top dose mostly 114 µM), for the others: at the highest dose activity change, negative = inhibition, most hits filed as inhibitors; 360,000 compounds, 4.4% hits; AID 504333; further: on the % scale 0 is the no-effect control and ±100 the full control effect; nearly all actives have a fitted effect of over 60% in size
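AlphaScreen displacement: compounds (up to 110uM) incubated 30 min at room temperature with a preformed 50 nM BAZ2B/50 nM biotinylated H3K14Ac peptide complex in PBS pH 7.4 with Tween-20. Donor and acceptor beads at 10 ug/mL final added, 20 min light-protected before reading.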
JMJD2A Tudor: inhibitors of human JMJD2A Tudor domain; O75164; AlphaScreen JMJD2A-Tudor / H3K4me3 peptide binding; Potency, µM (doses to about 114 µM), without a hit: at the top dose activity change, negative = inhibition, hits mostly inhibitors; 390,000 compounds, 4.4% hits; AID 504339; further: on the % scale 0 is the no-effect control and ±100 the full control effect; nearly all actives have a fitted effect of over 50% in size
G9a block: G9a (human) methyltransferase inhibition; Q96KQ7; G9a H3K9 monomethylation, AlphaScreen, 2 h; Potency, µM (titrated, usually from 102 µM), inactives show at the highest dose activity, negative = inhibition, most hits filed as inhibitors; 350,000 compounds, 8.8% hits; further: on the % scale 0 is the no-effect control and ±100 the full control effect; nearly all actives have a fitted effect of over 75% in size
Target sequence (Q96KQ7 913-1193 limits assumed): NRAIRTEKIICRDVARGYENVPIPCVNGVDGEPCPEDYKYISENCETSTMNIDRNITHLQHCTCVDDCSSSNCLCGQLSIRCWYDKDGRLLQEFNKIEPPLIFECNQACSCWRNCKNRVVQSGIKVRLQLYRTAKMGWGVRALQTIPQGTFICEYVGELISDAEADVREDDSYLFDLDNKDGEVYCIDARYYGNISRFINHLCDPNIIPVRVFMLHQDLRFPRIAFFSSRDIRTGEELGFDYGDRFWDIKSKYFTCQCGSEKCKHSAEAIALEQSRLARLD
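Step 1: enzyme (final 20 nM) with compound, 15 min RT. Step 2: substrate peptide 500 nM and SAM 20 uM, 2 h RT. Step 3: anti-H3K9me1 antibody and AlphaScreen beads, 10 min, then plate read.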
Sfp inh: Sfp phosphopantetheinyl transferase inhibition | Q9F4F7 | Biochemical Sfp PPTase activity, qHTS | Potency, µM, for the others: largest response in the series, negative = inhibition, usual class: inhibitors | 310,000 compounds, 3.5% hits;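 further: the enzyme is Sfp with the accession as filed and its product quenches rhodamine fluorescence; 0% = enzyme reaction without inhibitor and -100% = no enzyme wells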
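Step 1, compound plus 15 nM Sfp-PPTase, 15 min, room temperature. Step 2, add rhodamine-CoA (5 uM) and BHQ-2-YbbR (12.5 uM). Step 3, read 525/598 nm fluorescence at 0 and 30 min.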
HP1b chromo inh: blocks HP1-beta chromodomain binding to methylated histone tails | P83916 | AlphaScreen HP1-beta / biotin-H3K9me3 peptide binding | Potency, µM (doses to about 114 µM), for inactives: at the top dose activity change, negative = inhibition, hits mostly inhibitors | 390,000 compounds, 0.56% hits; further: nearly all actives have a fitted effect of over 70% in size
Target sequence (P83916 whole entry, looked up): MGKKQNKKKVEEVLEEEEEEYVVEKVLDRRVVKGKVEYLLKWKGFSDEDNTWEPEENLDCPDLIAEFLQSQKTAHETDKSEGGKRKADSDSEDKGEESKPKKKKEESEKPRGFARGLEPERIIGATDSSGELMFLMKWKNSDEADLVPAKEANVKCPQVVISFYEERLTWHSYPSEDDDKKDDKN
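HP1-beta protein (50 nM final) preincubated 30 min at room temperature with biotinylated H3(1-18)K9me3 peptide (50 nM) in PBS pH 7.4, 0.01% Tween-20, then compound added for 30 min. AlphaScreen streptavidin donor/nickel chelate acceptor beads (10 ug/mL final), 30 min dark, luminescence read.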
The depositor's hits bear a star; u = inconclusive; x = no result shown; ! = not active in a repeat; [ ] = another dose, or the depositor's remark. The call rests on the fitted dose curve; in most records, active means well fitted curve in the direction sought with a large enough effect; inconclusive means small, poorly fitted or top-dose-only effect, or another doubt; inactive means no such curve, though single readings can be large; an effect the other way counts as inactive or inconclusive. Potency means the concentration at half of the fitted maximal effect.

SMILES | BAZ2B block | JMJD2A Tudor | G9a block | Sfp inh | HP1b chromo inh
Cc1n[nH]c(=O)[nH]c1=O | x | x | 16.3%[21.5 µM] | 4.8% | x
CCC(C)Nc1nc(N)c([N+](=O)[O-])c(NCc2ccccc2)n1 (centres undefined) | u | 56.2µM* | -23.3% | -7.9% | u
C/C=C/c1ccc(OCC(O)CN2CCCCC2CC)c(OC)c1 (centres undefined) | 56.2µM* | 3.55µM* | 22.4µM* | -0.1% | u
C[C@@H]1NC(=O)[C@H](CCCN=C(N)N)NC(=O)c2cc([N+](=O)[O-])cc(I)c2NCCC[C@@H](C(N)=O)NC1=O | -7.8% | -18.9% | 56.2µM* | -4.6% | 0.8%
COc1ccc(Nc2nnc(SC(C(=O)Nc3cc(C)ccc3C)c3ccccc3)s2)cc1 (centres undefined) | -18.7% | -16.8% | 50.1µM* | 10.7% | 2.4%
COC(=O)c1[nH]c2ccccc2c1NC(=O)CN1CCN(Cc2ccc3c(c2)OCO3)CC1 | -29.5% | 79.4µM* | u | 4.3% | 1.3%
COc1cc2c(cc1OC)CN(Cc1cc(=O)n3c(-c4ccccc4)csc3n1)CC2 | -3.8% | -20.4% | 25.1µM* | -17.3% | 32.4%
CCOC(=O)c1c(C)oc2c1c(C=NCCC(=O)O)c(O)c1ccccc12 | u | -24.1% | 50.1µM* | -7.2% | 24.3%
O=C1C(Nc2ccccc2)=CC(c2ccc(O)cc2)N1c1ccccc1 (centres undefined) | u | -8.1%[11.4 µM] | x | u | 64.5%
CC(C)=CCc1c(O)ccc2c1OC(c1ccc(O)c(O)c1)CC2=O (centres undefined) | u | u | -0.1%[12.7 µM] | 2.2% | -16.4%
CC1CCN(C(=S)c2ccccc2O)CC1 | -1.0% | u | u | 28.2µM* | u
Cc1ccc(NC(=O)CC(N)=S)cc1 | -1.3% | 8.91µM* | x | u | 14.4%
C/C(=N\NS(=O)(=O)c1ccc([N+](=O)[O-])cc1)c1ccc(NC(=O)c2ccco2)cc1 | -9.5% | -11.4% | 35.5µM* | -16.4% | 12.3%
Cc1ccc(S(=O)(=O)CCc2nnc(NC(=O)c3ccccn3)s2)cc1 | 3.16µM* | 11.2µM* | 11.9% | 1.6% | 47.5%
CCN1CCN(c2ccc(S(=O)(=O)N3CCCCC3)cc2NC(=O)/C=C/c2ccc(Cl)cc2)CC1 | x | u | x | x | -3.9%
COc1cc(/C=C2\CCCc3c2nc2ccccc2c3C(=O)O)cc(OC)c1O | -16.4% | u | x | 11.2µM* | 1.8%
O=C1C=C(N2CCN(c3ccccn3)CC2)C(=O)c2c(O)ccc(O)c21 | x | 31.6µM* | x | x | u
COc1ccc(C2=NNC(c3ccco3)=Nc3ccc(F)cc32)cc1 | u | -27.8% | 44.7µM* | 8.6% | -16.5%
O=C(NCc1ccco1)c1cc2nc(-c3cccs3)cc(C(F)(F)F)n2n1 | -7.7% | -8.9% | u | -20.2% | 16.0%
O=[N+]([O-])c1ccccc1-c1ccc(C(=S)N2CCN(c3ccccc3)CC2)o1 | 8.91µM* | 22.4µM* | x | 17.8µM* | u
CN(Cc1ccccc1F)C(=O)c1cccc(NC(=O)CC2SC(N3CCCCC3)=NC2=O)c1 (centres undefined) | x | -14.8% | x | x | 13.8%
COc1ccc(/C=C/C(=O)N(CCC(N)=O)c2ccccc2)cc1S(=O)(=O)N1CCOCC1 | -1.7% | 6.2% | 50.1µM* | x | 53.4%
COc1cc(CCC(=O)Oc2ccc(C(C)=O)cc2)cc(OC)c1OC | -4.5% | -4.8% | 70.8µM* | -4.2% | 33.2%
CCC(C)c1ccc(N(CC(=O)NC(C)(C)C)C(=O)CNC(=O)c2cccs2)cc1 (centres undefined) | 1.1% | -14.7% | 5.9% | 12.3% | 12.5%
CC1=C(C(=O)NCc2ccccc2Cl)C2(CCCCCC2)OC1=O | 8.3% | 2.6% | 4.9%[59 µM] | x | 8.2%
SMILES | BAZ2B block | JMJD2A Tudor | G9a block | Sfp inh | HP1b chromo inh
COC(=O)CSC1=C(C#N)C(c2ccc(C(C)C)cc2)CC(=O)N1 (centres undefined) | 8.3% | -32.4% | u | 0.2% | 15.9%
COC(=O)c1ccc2c(=O)n(Cc3ccco3)c(SCC(=O)Nc3cc(C)on3)nc2c1 | -29.9% | -21.8% | -32.1% | u | 34.3%
CCC(NC(C)C)C(O)c1ccc(O)c(O)c1 (centres undefined) | u | u | 26.7µM*! | u | 6.6%
CCOC(=O)c1sc(NC(=O)C2CC(=O)N(c3ccc(OC)cc3)C2)nc1C (centres undefined) | -26.1% | -18.3% | -18.4% | 6.9% | 24.1%
COC(=O)c1ccc(-c2nn(C)c(=O)c3ccccc23)cc1 | 9.2% | -19.3% | -8.6%[59 µM] | 20.3% | -1.3%
CCCCCCCCCCCCCCCCCCOC[C@@H](O)COP(=O)([O-])OCC[N+](C)(C)C | x | x | x | -1.3% | x
COc1ccc([C@H]2Sc3ccccc3N(CCN(C)C)C(=O)[C@H]2OC(C)=O)cc1 | x | x | 20.4%[21.5 µM] | 23.6% | x
Cc1ccccc1CN1C(=O)c2ccccc2S(=O)c2ccc(C(=O)NCc3ccc4c(c3)OCO4)cc21 (centres undefined) | -18.1% | -6.7% | -5.9%[59 µM] | x | 25.0%
Cc1cccc(C)c1NC(=S)N/N=C1\CC2CC=CC12 (centres undefined) | -27.1% | -33.6% | 12.6µM* | u | u
CC(C)(C)N(C(=O)Cn1nnc(-c2ccc(F)cc2)n1)C(C(=O)NC1CCCC1)c1ccncc1 (centres undefined) | 4.1% | -28.4% | 7.08µM* | 5.6% | 19.1%
Cc1cc(C(=O)OCC(=O)N2CCOCC2)c2ccccc2n1 | 6.8% | 35.5µM* | 0.1%[59 µM] | -22.7% | u
CC(C)c1nnc(NC(=O)c2nc(S(=O)(=O)Cc3ccccc3)ncc2Cl)s1 | 50.1µM*! | -24.5% | 8.91µM* | -7.2% | 3.6%[57 µM]
CC(C)(C)OC(=O)N1C2C=CC1C1=COCCN1C2=O (centres undefined) | x | -9.0% | x | 10.0% | 31.6%
CCOC(=O)c1c(C)[nH]c(C)c1S(=O)(=O)NCc1cc(C)ccc1C | 50.1µM* | u | u | 3.2% | 16.8%
COc1ccc(-c2nc(SCC(=O)Nc3nccs3)c(-c3ccc(Cl)cc3)[nH]2)cc1 | -0.5% | -24.6% | -28.0% | 2.1% | 24.7%
C/C(=C/CCC(C)C1CCC2(C)C3CCC4C(C)(C)C(=O)CCC4(C)C3=CCC12C)C(=O)O (centres undefined) | 50.1µM* | x | 4.8%[59 µM] | -4.5% | x
CCn1cc(C(=O)N2CCN(c3ccccc3)CC2)c(=O)c2cc(S(=O)(=O)N3CCCC3)ccc21 | x | -25.3% | -35.8%[59 µM] | x | -3.4%
COc1ccc(/C=C(\NC(=O)c2ccccc2)C(=O)OC[C@@H]2CCC[N+]3(C)CCCCC23)cc1OC (some centres undefined) | -10.9% | 15.8µM* | -16.9%[59 µM] | 12.6% | u
O=C(Oc1cccc(C(=O)N2CCOCC2)c1)c1ccc(Br)cc1 | 23.1% | -14.1% | -9.9%[59 µM] | 13.0% | 16.6%
Cc1nn(C)c(C(=O)N/N=C/c2ccccc2)c1[N+](=O)[O-] | 1.6% | -13.6% | 16.4%[59 µM] | 5.4% | 17.3%
C=C1c2c(Cl)ccc(O)c2C(O)=C2C(=O)[C@@]3(O)C(O)=C(C(N)=O)C(=O)[C@@H](N(C)C)[C@@H]3[C@@H](O)[C@H]12 | x | x | 11.2µM* | 10.3% | x
